Growth data for 9 compounds are collected here from PubChem BioAssay (NCI).

Common to all, as to test: NCI-60 one-dose screen, 48 h (100 = growth as untreated, 0 = no growth, -100 = all killed)
Common to all, as to conditions: 10 µM unless noted

In test [1] the test system is SR leukemia.
The test system of test [2] is RPMI-8226 leukemia.
Test [3] deals with OVCAR-8 ovarian.
Test [4] relates to OVCAR-4 ovarian.
In test [5] the test system is SK-OV-3 ovarian.
Test [6] deals with IGROV1 ovarian.
Test [7] concerns OVCAR-3 ovarian.
Test [8] deals with HS 578T breast.
Test [9] concerns NCI/ADR-RES ovarian.
The subject of test [10] is T-47D breast.
The test system of test [11] is BT-549 breast.
For test [12], the system named is MDA-MB-435 melanoma.
The subject of test [13] is MCF7 breast.
In test [14] the test system is HCT-116 colon.
Test [15] has as its system HCC-2998 colon.
In test [16] the test system is KM12 colon.
The subject of test [17] is SW-620 colon.
The test system of test [18] is OVCAR-5 ovarian.

This is part of a sample that, as a whole, favours compounds with a hit. Of some 83,000 tested, about 20% had one in any assay.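 Activity criterion: percent growth below 10, measured after cells in 96-well plates were exposed to a single compound concentration for 48 hours.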 Values without a mark were called inactive. Calls of active or inactive are those of the source.

Consider `O=C1C(Cl)=C(NCCN2CCOCC2)C(=O)c2ncccc21`, for which the growth in test [1] was -17.9% (active); in [2], 20.4%; in test [3], 31.1%; in test [4], 95.8%; in [5] it was 41.5%; in [6], -58.8% (active). For the same compound, the growth in [7] was -63.5% (active); in test [8], 1.02% (active); in [9], 67.8%; in test [10], -40.8% (active); in test [11] it was -91.5% (active); in test [12], 102%. Besides, the growth in test [13] is -50% (active); in test [14] it was -51.9% (active); in [15], 31.8%; in test [16] it was 62.9%.
In the case of `O=C1c2cccnc2C(=O)c2c1c(C(=O)OCCCN1CCCCC1)c1ccccn21`, the growth in test [1] is -15.8% (active); in [2], -28.3% (active); in test [3], -32% (active); in [4], -61.8% (active); in test [5], -40.6% (active); in [6], -5% (active). Moreover, the growth was 0.168% (active) in test [7]; -16% (active) in test [8]; -13.3% (active) in test [9]; 24% in test [10]; -24.1% (active) in [11]; -41.5% (active) in [12]. Besides, the growth in [13] was -42% (active); in test [14], -20.3% (active); in test [15], -35.7% (active); in [16], -33.2% (active).
Regarding `C=C1C(=O)O[C@H]2[C@H]1CC/C(COC(=O)NCCCCCCCCNC(=O)OC/C1=C/CC[C@@]3(C)O[C@H]3[C@H]3OC(=O)C(=C)[C@@H]3CC1)=C\CC[C@@]1(C)O[C@@H]21`, the growth was -37.6% (active) in [1]; -42.8% (active) in [2]; -51.2% (active) in test [3]; -82.9% (active) in [4]; 34.4% in test [5]; -74.3% (active) in test [6]. For the same compound, the growth is -94.1% (active) in test [7]; 17.4% in test [8]; 43.9% in test [9]; -45.7% (active) in test [10]; -88.2% (active) in test [11]; -89.9% (active) in test [12]. For the same compound, the growth in test [17] was -74.7% (active); in test [13], -55.2% (active); in [14], -79.2% (active); in test [15], -65.5% (active); in test [16] it was -43.9% (active).
On to `COc1ccc2cc(-c3cnc4nonc4n3)ccc2c1`, for which the growth in [1] was 9.96% (active); in [2], 0.566% (active); in test [3] it was 23.9%; in [4] it was 50%; in test [5] it was 71%; in test [6] it was 60.3%. For the same compound, the growth in test [7] was 11.1%; in test [8] it was 13.9%; in test [9], -4.57% (active); in [10] it was 15.5%; in [17], 26.9%; in test [13], 15.7%. Further, the figures for the growth in test [14], in test [15] and in test [16] were 18.3%, 59.3% and 23.1%, respectively.
On to `Cc1ccc(C)c(-n2c(-c3ccc(Br)cc3)csc2=NC(=O)c2ccccc2F)c1`, for which the growth in test [1] is -11.5% (active); in test [2], -11.2% (active); in [3] it was 65.3%; in test [4] it was 40.6%; in test [5], 86.9%; in test [6], 213%. In addition, the growth was 75.5% in test [7]; 101% in test [8]; 56.7% in test [9]; 41.3% in test [10]; 28.7% in [11]; 67.2% in [12]. Also, the growth was 69.6% in test [17]; 59.1% in test [13]; 22.9% in test [14]; 117% in [15]; 60.8% in [16].
Take `CC1(C)CCC(S(=O)(=O)c2ccc3c(c2)/C(=N\O)c2cc(S(=O)(=O)N4CCN(c5ccc(F)cc5O)CC4)ccc2-3)CC1`: the growth in test [1] is -48.5% (active); in test [2], -45.9% (active); in test [3], -71.7% (active); in test [4], -94% (active); in test [5], -98.5% (active); in [6], -38.4% (active). Further, the growth was -83.4% (active) in test [7]; -54.1% (active) in test [8]; -3.41% (active) in [9]; -90.6% (active) in [10]; -86.7% (active) in test [11]; -92.3% (active) in [12]. The growth in [17] was -81.5% (active); in test [13], -67.9% (active); in test [14] it was -96.6% (active); in test [15], -92.1% (active); in test [16], -90.3% (active).
Regarding `CCN(CC)CCOc1nc2c3ccc(Cl)cc3nn2c2ccccc12`, the growth in test [1] was 5.43% (active); in test [2] it was -8.15% (active); in test [3], 28.6%; in [4] it was 35.4%; in test [5] it was 56%; in [6], 10.1%. Besides, the growth in test [7] is 54.6%; in [8] it was 55.2%; in [9], 25.3%; in [10] it was 53.4%; in [11], 70.3%; in [12], 36.3%. Also, the growth was 19.7% in test [17]; 2.07% (active) in [13]; 5.87% (active) in test [14]; 15.4% in [15]; 43.1% in test [16].
In the case of `COc1ccc2nc(SCC(=O)Nc3ccccc3C)[nH]c2c1`, the growth in test [2] is 90.1%; in test [3], 94.2%; in [18], 99.6%; in [4], 95.2%; in test [5], 105%; in [6], 103%. For the same compound, the growth was 107% in [7]; 90.9% in test [8]; 99% in [9]; 84.2% in test [10]; 97.6% in [11]; 97% in test [12]. Also, the growth is 99.4% in test [17]; 90.7% in test [13]; 98.9% in test [14]; 106% in test [15]; 101% in test [16].
Regarding `Nc1c(C(=O)O)cc(Cl)cc1[N+](=O)[O-]`, the growth in test [2] was 104%; in test [3], 92.7%; in test [18] it was 90.4%; in [4], 99.5%; in [5] it was 101%; in [6], 100%. The growth in test [7] was 105%; in test [8], 101%; in test [9] it was 97.8%; in test [10], 95.6%; in test [11], 109%; in test [12], 105%. In addition, the growth in test [17] was 99.5%; in test [13], 95.2%; in [14] it was 94.6%; in test [15] it was 95.1%; in test [16], 105%.
